Screening results (PubChem)
Rows were chosen to be rich in hits. Some 9.5% of all compounds tested hit in one or more screens of this group.
Pf growth 48h = Primary qHTS for delayed death inhibitors of the malarial parasite plastid, 48 hour incubation | actives 5.9% (n = 310,000) | Potency, µM (titrated, usually from 28.7 µM), for inactives: at the highest dose activity change, negative = inhibition, usual class: inhibitors | P. falciparum luciferase growth in erythrocytes, 48 h; active means well fitted inhibition curve with a large enough effect; inconclusive means small, poorly fitted or top-dose-only effect, or another doubt; inactive means no such curve, though single readings can be large or run the other way; further: on the % scale 0 is the no-effect control and ±100 the full control effect
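Erythrocytes infected with P. falciparum carrying an integrated firefly luciferase reporter (2% hematocrit, 0.1% parasitemia final) were exposed to compounds in RPMI 1640 with 0.5% Albumax at 37 C, 5% CO2. Growth inhibition was scored as reduced luminescence.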
Pf growth 96h = Primary qHTS for delayed death inhibitors of the malarial parasite plastid, 96 hour incubation; P. falciparum luciferase reporter growth, 96 h; Potency, µM (highest dose often 28.7 µM), inactives show top-dose activity change, negative = inhibition, hits mostly inhibitors; actives 6.9% (n = 320,000); AID 504834, 2011; active means well fitted inhibition curve with a large enough effect; inconclusive means small, poorly fitted or top-dose-only effect, or another doubt; inactive means no such curve, though single readings can be large or run the other way; further: on the % scale 0 is the no-effect control and ±100 the full control effect
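Two parasite generations (96 h, 37 C, 5% CO2) of compound exposure in infected erythrocytes (0.05% parasitemia, 2% hematocrit). Luciferase-reporter P. falciparum; decreased luminescence indicates inhibited growth, aimed at apicoplast-acting delayed death.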
RE007 growth inh = qHTS Assay for Inhibitors of the HIV-1 protein Vpr; S. pombe RE007 Vpr strain, BacTiter-Glo ATP luminescence, 24 h; Potency, µM (titrated, usually from 92.2 µM), for the others: at the top dose activity change, negative = less growth, usual class: inhibitors; actives 0.21% (n = 360,000); AID 651644, 2012; active means well fitted falling curve with a large enough effect; inconclusive means small, poorly fitted or top-dose-only effect; inactive means no such curve, though single readings can be large or run the other way; further: on the % scale 0 is the no-effect control and ±100 the full control effect; nearly all actives have a fitted effect of over 50% in size
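Fission yeast strain RE007, carrying one chromosomally integrated HIV-1 vpr copy, was seeded at OD 0.01 in PMG+AL medium with 23 nL pinned compound. After 24 h at 30 °C and 99% humidity, viability was read by BacTiter-Glo luminescence.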
SARS PLpro yeast = qHTS of Yeast-based Assay for SARS-CoV PLP; Potency, µM (highest dose often 32.9 µM), inactives show at the top dose activity, positive = growth rescue, actives largely listed as activators; AID 485353, 2010; actives 0.19% (n = 330,000); S. cerevisiae expressing SARS-CoV PLpro, growth rescue; further: 0% is about no effect; nearly all actives have a fitted effect of over 55% in size
NS1 function inh = qHTS Assay for Inhibitors of Influenza NS1 Protein Function. Potency, µM (highest dose often 46.1 µM), for the others: at the highest dose activity, positive = more growth. AID 2326, 2010. actives 0.4% (n = 270,000); further: actives are rising curves; nearly all actives have a fitted effect of over 50% in size
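S. cerevisiae expressing influenza A NS1, grown in glucose, washed, then diluted 1:100 into pH 6.0 -URA galactose medium with 23 nl compound. Growth recovery read as OD600; NS1-free strain serves as control.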
* marks the source's active call; other numbers are inactive results; u = inconclusive; x = no result shown; [ ] = dose if it differs, or a comment. Unless noted, the call rests on the fitted dose curve. Potency means the concentration at half of the fitted maximal effect.

SMILES | Pf growth 48h | Pf growth 96h | RE007 growth inh | SARS PLpro yeast | NS1 function inh
Cc1ccc(C(=O)C(C)OC(=O)CNS(=O)(=O)c2ccc(C)cc2)cc1 (stereo not drawn) | 3% | 38% | 7% | 1% | x
O=C(OC1C2C=CC1C1C(=O)NC21)c1ccccc1 (stereo not drawn) | x | x | -5% | x | x
COC[C@@H]1CCCN1[C@@H]1CS(=O)(=O)N[C@H]1COCc1ccccc1 | x | x | -1% | x | x
Cc1oc(-c2cc(F)ccc2F)nc1CN1CCN(c2cnccn2)CC1 | 13µM* | u | -24% | 0% | -8%
CCC(C)(C)c1ccc(OCCCC[n+]2ccccc2)c(C(C)(C)CC)c1 | 2.1µM* | -22% | u | -19% | x
COc1ccc(/C=N/NC(=O)c2cccc([N+](=O)[O-])c2)cc1O | -14% | 4% | -11% | -1% | -2%
COc1ccc(CCNC(=S)N2CCC(Cc3ccccc3)CC2)cc1OC | -17% | u | -8% | 0% | 8%
NC(=O)[C@@H]1CC2(CC(c3cccc(NC(=O)[C@H]4CCC(=O)N4)c3)=NO2)CN1C(=O)COc1ccc(Cl)cc1 (stereo partly drawn) | 50% | 39% | -13% | -1% | 5%
CCOc1ccc(C2=NNC(c3cccs3)=Nc3ccc(OC)cc32)cc1 | 12µM* | -31% | -13% | -32% | u
C=C1CC(COc2ccc3c(C)c(Cl)c(=O)oc3c2)(c2ccccc2)OC1=O (stereo not drawn) | x | x | 2% | x | x
COc1ccc(-c2noc(CCC(=O)N3CCN(c4ccccc4)CC3)n2)cc1 | x | x | 8% | -10% | x
CCOC(=O)N1CCN(S(=O)(=O)c2cc(Br)cc3c2N(C(C)=O)C(C)C3)CC1 (stereo not drawn) | u | 0% | 4% | 2% | -50%
CCNC(=O)C1(C)CCCN(C(=O)c2sc(-c3ccccc3)nc2C)C1 (stereo not drawn) | x | x | -9% | x | x
Fc1ccc(/C=C2\CCCC3=C2Nc2ncnn2C3c2ccc(F)cc2)cc1 (stereo not drawn) | 13µM* | u | 90% | -7% | 14%
c1ccc(Cn2c(CSc3nnnn3-c3ccccc3)nc3ccccc32)cc1 | u | 15µM* | -18% | -1% | 4%
COc1ccc(C(C)=O)cc1CSc1nnc(Nc2ccccc2)s1 | u | 6.6µM* | 15% | 7% | -7%
CC(C)(C)C(=O)NC(=S)Nc1ccccc1C(=O)NC1CCCCC1 | 6% | 87% | -5% | 0% | 2%
COc1ccc(C(=O)Nc2ccc(NC(=O)c3cc(OC)c(OC)c(OC)c3)cn2)cc1 | 2.1µM* | 32% | 11% | -7% | 7%
C=CCOc1ccc(C(=O)c2ccccc2)c(OCC(=O)NC2(C#N)CCCC2)c1 | u | u | -22% | -3% | -47%
COc1cccc(OC)c1C(=O)Nc1cccc(NC(=O)c2cccs2)c1 | 7% | u | -5% | 8% | 11%
CCCCC(C(=O)NC1CCCC1)N(Cc1ccco1)C(=O)Cn1nnc(-c2ccc(F)cc2)n1 (stereo not drawn) | x | 12µM* | 14% | 1% | -23%
COc1cc(NC(=O)CN2CCN(S(=O)(=O)c3ccc(C(C)C)cc3)CC2)cc(OC)c1 | u | 31% | 8% | -2% | -53%
COC(=O)CN(c1cc([N+](=O)[O-])ccc1OC)S(C)(=O)=O | -8% | 15µM* | -2% | -2% | 13%
CCOC(=O)c1ccc(N/C(=N\S(=O)(=O)c2ccc(F)cc2F)c2ccccc2)cc1 | u | 6.6µM* | -4% | -23% | -2%
CCc1ccc(Nc2cc(C)nc3nc(C)nn23)cc1 | 1.3µM* | -10% | 18% | u | -37%
Cc1cc2ncn(/N=C/c3ccc([N+](=O)[O-])o3)c2cc1C | u | 4.7µM* | 11% | -13% | -106%
CCCCC(=O)N(C)c1c(CC)nc2c(OCC=C(C)C)cccn12 | x | x | -18% | x | x
Nc1cc(Cl)nc(N/N=C/c2ccc([N+](=O)[O-])cc2)n1 | u | 4.7µM* | -11% | 15% | -3%
COc1ccc(-c2cc3nc(C4CCN(C(=O)OC(C)(C)C)CC4)c(C(=O)O)cn3n2)cc1 | 1.3µM* | 16% | -7% | 9% | 14%
Cc1cc(N2CCOCC2)ccc1/C=C1\NC(=O)N(CC(=O)Nc2ccccc2C)C1=O | 29% | x | 2% | 0% | -5%
